The record followed here is PubChem BioAssay.

Activity calls are given as the source filed them.

The test system of experiment [1] is Plasmodium falciparum Sir2 (PF13_0152, Sir2A). The experiment is described as follows: pfSir2 binders on small-molecule microarrays, primary screen, biochemical, small-molecule microarray, 635 nm fluorescence (AID 1098).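 Further: score merges spot fluorescence intensity with its signal-to-noise ratio.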 The settings on record: small-molecule microarray binding, fluorescence 635 nm; higher = more signal.
Experiment [2] is described as follows: small-molecule microarray binders of probe aDKK1, primary screen, biochemical, biotinylated probe, 635/667 nm fluorescence (AID 1099).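 Further: score merges 667nm spot fluorescence with signal to noise across triplicate slides; reference of the scale not given here.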 The settings on record: higher = more signal.
Experiment [3] in a line: small-molecule microarray binders of probe aCHRDL2, primary screen, biochemical, biotinylated probe, 635/667 nm fluorescence (AID 1100). As to conditions: higher = more signal.
Experiment [4] is described as follows: splicing luciferase reporter signal modulators, primary screen, spliceosome inhibition project, cell-based, HEK293, splice +/- reporter (AID 1101).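 Further: HEK293 cells carrying a splicing-competent luciferase reporter gene; test concentration not given here.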 The settings on record: luminescence, 24 h, higher = more signal, called active from +8 up or from −8 down. For orientation: Reporter assays use an easily measured gene product as a stand-in for the process of interest.

Experiment [5] has as its target Fibroblast growth factor 10 (Homo sapiens) (UniProt O15520). The experiment is described as follows: FGF10 binders on small-molecule microarrays, primary screen, biochemical, small-molecule microarray, 635 nm fluorescence (AID 1102). As to conditions: FGF10 binding, fluorescence 635 nm, higher = more signal.
Experiment [6] deals with glycogen synthase kinase-3 (GSK3A per assay name; protocol says GSK3B). In words: GSK3 binders on small-molecule microarrays, primary screen, biochemical, small-molecule microarray, 635 nm fluorescence, GSK3A (AID 1103). Further: the record names both GSK3A and GSK3B. As to conditions: small-molecule microarray binding, fluorescence 635 nm; higher = more signal.
Experiment [7] concerns the target Epidermal growth factor receptor (Homo sapiens) (UniProt P00533). In words: EGFR binders on small-molecule microarrays, primary screen, biochemical, small-molecule microarray, 635 nm fluorescence (AID 1104).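 Further: score merges 667 nm emission intensity with spot signal to noise over triplicate slides.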 The settings on record: EGFR binding, higher = more signal.
Experiment [8] has as its target Follistatin-related protein 3 (Homo sapiens) (UniProt O95633). The experiment is described as follows: FSTL3 binders on small-molecule microarrays, primary screen, biochemical, small-molecule microarray, 635 nm fluorescence (AID 1105).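 Further: score merges emission near 667 nm and signal to noise per printed spot across three slides.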 The settings on record: FSTL3 binding, higher = more signal.
In experiment [9] the target is Dickkopf-related protein 1 (Homo sapiens) (UniProt O94907). The experiment is described as follows: DKK1 binders on small-molecule microarrays, primary screen, biochemical, small-molecule microarray, 635 nm fluorescence scan (AID 1106).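 Further: score merges emission near 667 nm with signal to noise over three replicate slides.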 The settings on record: DKK1 binding, higher = more signal.
Sequence of Dickkopf-related protein 1 (Homo sapiens) (O94907 whole entry, looked up): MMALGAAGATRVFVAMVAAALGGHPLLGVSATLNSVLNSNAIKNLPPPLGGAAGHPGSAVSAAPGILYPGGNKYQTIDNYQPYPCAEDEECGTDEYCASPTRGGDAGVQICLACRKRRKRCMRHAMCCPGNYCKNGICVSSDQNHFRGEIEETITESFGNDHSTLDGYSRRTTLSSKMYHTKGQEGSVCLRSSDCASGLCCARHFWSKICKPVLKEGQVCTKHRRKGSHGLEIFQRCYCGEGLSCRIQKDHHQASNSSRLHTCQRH
Experiment [10] relates to Inhibin beta A chain (activin A). In words: INHBA (activin A) binders on microarrays, primary screen, biochemical, small-molecule microarray, 635 nm fluorescence scan (AID 1107).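 Further: mouse activin A protein probed at 4.33 µg/mL on printed slides; score merges bound-protein fluorescence near 667 nm with spot signal-to-noise.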 As to conditions: small-molecule microarray binding, higher = more signal.

Sequence of Epidermal growth factor receptor (Homo sapiens) (P00533 whole entry, looked up): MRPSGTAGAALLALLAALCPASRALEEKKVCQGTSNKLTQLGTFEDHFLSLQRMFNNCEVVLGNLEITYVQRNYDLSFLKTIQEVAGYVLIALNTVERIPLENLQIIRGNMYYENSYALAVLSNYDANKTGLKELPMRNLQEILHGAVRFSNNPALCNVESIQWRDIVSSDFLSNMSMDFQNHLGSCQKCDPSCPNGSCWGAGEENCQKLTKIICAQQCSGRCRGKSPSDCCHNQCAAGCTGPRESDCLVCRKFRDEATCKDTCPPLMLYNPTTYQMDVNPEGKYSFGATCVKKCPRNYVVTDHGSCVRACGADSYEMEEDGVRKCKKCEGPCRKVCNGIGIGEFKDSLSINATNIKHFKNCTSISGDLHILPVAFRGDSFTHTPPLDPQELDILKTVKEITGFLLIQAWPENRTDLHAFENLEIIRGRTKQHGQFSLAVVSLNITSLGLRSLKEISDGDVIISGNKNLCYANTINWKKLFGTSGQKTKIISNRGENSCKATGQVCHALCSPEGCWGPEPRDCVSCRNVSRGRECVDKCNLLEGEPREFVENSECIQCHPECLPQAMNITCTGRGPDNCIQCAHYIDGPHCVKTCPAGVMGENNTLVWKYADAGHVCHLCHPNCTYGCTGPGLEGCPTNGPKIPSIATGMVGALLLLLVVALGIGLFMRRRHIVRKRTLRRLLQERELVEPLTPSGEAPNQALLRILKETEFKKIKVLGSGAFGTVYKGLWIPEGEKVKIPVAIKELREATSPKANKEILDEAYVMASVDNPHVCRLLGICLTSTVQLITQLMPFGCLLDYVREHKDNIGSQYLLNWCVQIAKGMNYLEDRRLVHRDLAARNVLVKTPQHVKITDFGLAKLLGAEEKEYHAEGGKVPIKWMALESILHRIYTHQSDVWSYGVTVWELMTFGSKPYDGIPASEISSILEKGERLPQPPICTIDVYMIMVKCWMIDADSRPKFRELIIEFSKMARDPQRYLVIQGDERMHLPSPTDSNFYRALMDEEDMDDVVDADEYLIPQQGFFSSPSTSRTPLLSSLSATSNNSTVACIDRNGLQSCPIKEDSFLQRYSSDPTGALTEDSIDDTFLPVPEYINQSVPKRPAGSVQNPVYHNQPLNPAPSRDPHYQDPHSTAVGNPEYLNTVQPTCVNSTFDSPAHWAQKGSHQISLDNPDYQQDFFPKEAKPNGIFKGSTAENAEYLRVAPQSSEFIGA
Sequence of Follistatin-related protein 3 (Homo sapiens) (O95633 whole entry, looked up): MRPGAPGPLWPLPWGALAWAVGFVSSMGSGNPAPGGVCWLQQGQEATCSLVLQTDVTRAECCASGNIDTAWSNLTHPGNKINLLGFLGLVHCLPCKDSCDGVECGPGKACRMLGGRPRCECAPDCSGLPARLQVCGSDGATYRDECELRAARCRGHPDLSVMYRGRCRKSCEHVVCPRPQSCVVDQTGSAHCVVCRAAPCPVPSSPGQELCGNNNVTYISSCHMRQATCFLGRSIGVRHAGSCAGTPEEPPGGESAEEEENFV
Sequence of Fibroblast growth factor 10 (Homo sapiens) (O15520 whole entry, looked up): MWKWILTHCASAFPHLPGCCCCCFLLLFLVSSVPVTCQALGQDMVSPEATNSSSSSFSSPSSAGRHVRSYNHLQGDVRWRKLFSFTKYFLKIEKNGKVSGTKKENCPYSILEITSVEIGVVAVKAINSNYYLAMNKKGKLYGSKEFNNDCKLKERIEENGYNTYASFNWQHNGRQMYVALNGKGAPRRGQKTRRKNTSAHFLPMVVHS

On to `CCOC(=O)C[C@H]1[C@H](OC(=O)c2ccc(C(=O)c3ccccc3)cc2)[C@@H](NC(=O)C2CCCCC2)c2cc(OCCCO)ccc2N1C(=O)Cc1ccc(OC)cc1`, for which the composite z-score was determined as 0.331 in experiment [1]; 0.765 in experiment [2]; 0.7 in [3]; 0.547 in experiment [5]; 0.328 in experiment [6]; 0.285 in experiment [7]. The composite z-score came to 0.459 in experiment [8], 0.0351 in experiment [9] and 0.666 in experiment [10]. For the same compound, the z-score in experiment [4] is 0.0309 (inactive).

With `C=CCNC(=O)[C@H]1[C@@H]2C(=O)O[C@@H](c3ccccc3)[C@@H](c3ccccc3)N2[C@@H](c2ccc(O)cc2)[C@]12C(=O)N(C(=O)OCCOC)c1ccc(C#CC3(O)CCCCCC3)cc12`, the composite z-score in experiment [1] worked out at 1.35; in [2], 0.263; in [3], 0.468; in [5], 0.385; in experiment [6], 0.716; in [7] it was 0.228. In addition, the values for the composite z-score in experiment [8], in experiment [9] and in [10] were 0.33, 0.138 and 1.09, respectively. For the same compound, the z-score in [4] was 0.0928 (inactive).

As for `COc1ccc([Si](C)(C)[C@@H]2[C@@H](CCO)O[C@]3(C(=O)N(Cc4ccccc4)c4ccc(N5CCCCC5=O)cc43)[C@H]2C)cc1`, the composite z-score was 0.883 in experiment [1]; -0.107 in [2]; -0.0137 in experiment [3]; 0.959 in [5]; 1.1 in [6]; 0.197 in [7]. Further, the composite z-score in [8] was 0.962; in [9], 0.218; in experiment [10], 0.796. In addition, in [4], the z-score was -4.14 (inactive).

As to `COCCCNC(=O)[C@@]1(C)c2ccccc2C(=O)N(c2ccc(C)cn2)[C@H]1c1ccc(CO)cc1`, the composite z-score in experiment [1] is 0.963; in experiment [2] it was -0.748; in experiment [3] it was -0.75; in experiment [5], -1.15; in experiment [6], -0.799; in [7], -0.626. The composite z-score in [8] is -0.551; in experiment [9], -0.813; in experiment [10] it was 0.534. For the same compound, the z-score in experiment [4] was 0.532 (inactive).

Take `[N-]=[N+]=Nc1ccccc1C[C@]1(C(=O)NCCN2CCOCC2)N=C(c2ccc(OCCCO)cc2)O[C@H]1c1ccccc1N=[N+]=[N-]`: the composite z-score in experiment [1] is 1.15; in experiment [2] it was 0.63; in [3], 1.07; in experiment [5], 1.47; in experiment [6] it was 1.29; in [7], 0.472. Further, the results for the composite z-score in experiment [8], in experiment [9] and in [10] were 1.2, 0.418 and 1.18, respectively. Besides, the z-score in experiment [4] was -1.41 (inactive).

As to `COCCOC(=O)N1C(=O)[C@@]2(c3cc(C#CCNC(N)=O)ccc31)[C@H](C(=O)N1CCCCCCC1)[C@H]1C(=O)O[C@H](c3ccccc3)[C@H](c3ccccc3)N1[C@@H]2c1ccc(OCCO)cc1`, the composite z-score in experiment [1] was 0.918; in experiment [2], 0.774; in [3] it was 0.989; in [5], 0.544; in experiment [6], 0.211; in [7], 0.588. Further, the composite z-score in [8] amounted to 0.762; in experiment [9], 0.0313; in [10] it was 0.999. For the same compound, in experiment [4], the z-score is 0.524 (inactive).

For the compound `CN1C(=O)C2C=CC(C(O)c3cccc4ccccc34)N(NC(=O)OC(C)(C)C)C2C1=O` (stereo not given), the composite z-score in experiment [1] was 1.37; in experiment [2], 1.33; in experiment [3], 1.43; in experiment [5], 0.373; in experiment [6], 1.03; in [7] it was -0.0459. For the same compound, the composite z-score in experiment [8] was 0.85; in experiment [9] it was -0.123; in [10], 0.844. Also, in experiment [4], the z-score is 2.35 (inactive).

Consider `CCOc1cc(C(O)C2C=CC3C(=O)NC(=O)C3N2Nc2ccccn2)ccc1O` (stereo not given), for which the composite z-score was 0.38 in [1]; -0.0596 in experiment [2]; -0.0156 in experiment [3]; 0.592 in experiment [5]; 0.156 in [6]; 0.28 in experiment [7]. In addition, the composite z-score was 0.189 in experiment [8], 0.107 in experiment [9] and 0.925 in [10]. In addition, the z-score in [4] is 1.12 (inactive).

In the case of `COc1ccc(CCNC(=O)[C@@H]2c3ccccc3C(=O)N(Cc3ccccc3C(F)(F)F)[C@H]2c2ccc(CO)cc2)cc1`, the composite z-score in experiment [1] was 1.46; in experiment [2], -0.0126; in experiment [3] it was 0.946; in [5], 0.176; in experiment [6], 0.013; in [7], -1.01. Besides, the composite z-score in experiment [8] is -0.348; in experiment [9], -0.814; in experiment [10], 0.288. The z-score in experiment [4] was 0.609 (inactive).

Consider `C=CCNC(=O)[C@@H]1[C@H]2C(=O)O[C@H](c3ccccc3)[C@H](c3ccccc3)N2[C@H](c2ccc(O)cc2)[C@@]12C(=O)Nc1ccc(C#CCCO)cc12`, for which the composite z-score in [1] was 1.84; in experiment [2], -0.25; in experiment [3] it was 0.216; in [5], -0.861; in experiment [6] it was -1.07; in experiment [7], -0.949. For the same compound, the composite z-score in experiment [8] was -0.459; in experiment [9], 0.0119; in experiment [10], -0.348. Also, in experiment [4], the z-score was -0.831 (inactive).

Consider `CC1CC/C=C\[C@H]2OC34C=CCN(Cc5ccccc5)C(=O)[C@H]3N(CCO)C(=O)[C@@H]4C2C(=O)O1` (stereo not given in full), for which the composite z-score in experiment [1] is 1.59; in experiment [2], -0.0038; in experiment [3], 0.681; in experiment [5], 0.237; in experiment [6], -0.252; in experiment [7], -1.11. Besides, the composite z-score in experiment [8] was -1.07; in experiment [9] it was -0.798; in [10], 1.23. Also, in [4], the z-score was 0.229 (inactive).

Take `C[C@@]1([C@@H](NC(=O)c2cccs2)c2ccc(-c3ccccc3)cc2)C[C@H]1C1CCCCC1`: the composite z-score in experiment [1] is 0.385; in experiment [2], -0.336; in [3], 0.126; in experiment [5] it was -0.728; in experiment [6] it was -1.74; in [7], -0.84. The composite z-score in [8] was -0.671; in experiment [9] it was 0.0374; in experiment [10], 1.49. Further, the z-score in [4] was -3.26 (inactive).

Turning to `C[C@H]1NC(=O)C([C@@H](C)OCc2ccccc2)NC(=O)[C@@]23C(=O)N[C@@H](Cc4ccccc4)C2[C@H](C)[C@@]2(C)O[C@H]2C3/C=C/CC/C=C/CNC1=O` (stereo not given in full), the composite z-score in [1] was -0.0404; in [2], 0.0094; in experiment [3] it was -0.298; in experiment [5] it was 0.365; in experiment [6], -0.248; in experiment [7] it was 0.279. The values for the composite z-score in experiment [8], in experiment [9] and in experiment [10] were 0.575, 0.506 and 1.42, respectively. In addition, the z-score in experiment [4] is -1.39 (inactive).

With `COc1cccc(C[C@H]2C[C@@H](CO[Si](C(C)C)(C(C)C)C(C)C)N3C(=O)[C@]4(C(C)=O)O[C@]23[C@H]2C(=O)N(C)C(=O)[C@H]24)c1`, the composite z-score in [1] is 0.817; in experiment [2], -0.0616; in experiment [3], -0.463; in experiment [5] it was 0.759; in experiment [6], 1.02; in experiment [7], 0.468. Further, the figures for the composite z-score in experiment [8], in [9] and in [10] were 1.09, 0.53 and -0.254, respectively. For the same compound, in experiment [4], the z-score was -1.29 (inactive).
